SW480 rerep: induces DNA re-replication in SW480 colon adenocarcinoma cells. AID 624297. actives 1.8% (n = 340,000). SW480 DNA re-replication, Hoechst DNA content imaging, 48 h. Potency, µM (titrated, usually from 46.1 µM), for inactives: at the highest dose re-replication activation, most hits filed as activators; also: % of control where 0% means no effect; nearly all actives have a fitted effect of over 55% in size
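Compounds, transferred as 23 nL by pin tool, were incubated with cells for 48 hr; DNA content per nucleus was then quantified by Hoechst staining and fluorescence plate imaging.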
KB-3-1 tox: KB-3-1 parental cell cytotoxicity. actives 1.4% (n = 400,000). KB-3-1 viability, CellTiter-Glo ATP luminescence, 72 h. Potency, µM (titrated, usually from 46.1 µM), actives largely listed as cytotoxic; also: % is scaled to controls: 0 for no effect and ±100 for the full control effect; nearly all actives have a fitted effect of over 60% in size
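Here the drug-naive KB-3-1 line serves as comparator for MDR sub-line selectivity; cells received compound titrations, 72 h at 37 °C, then CellTiter-Glo readout.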
KB-V1 cytotox: KB-V1 MDR subline cytotoxicity; KB-V1 MDR cells viability, CellTiter-Glo, 72 h; Potency, µM (top dose mostly 46.1 µM), actives largely listed as cytotoxic; actives 3.4% (n = 400,000); AID 1347076; also: % is scaled to controls: 0 for no effect and ±100 for the full control effect; nearly all actives have a fitted effect of over 60% in size
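KB-V1 MDR subline cells in DMEM (phenol-red free, 10% FBS) exposed to compounds in qHTS concentration series for 72 h at 37 degrees C. Viability read by CellTiter-Glo luminescence; concentration-effect curves fitted after normalization and correction.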
ELG1 DNA repair: inhibitors of ELG1-dependent DNA repair in HEK293T cells | HEK293T ELG1-luciferase reporter, luminescence, 16 h; DNA damage induced by 5-fluorouridine | Potency, µM (series often up to 46.1 µM), for the others: at the top dose activity change, negative = inhibition, usual class: inhibitors | actives 2.3% (n = 330,000); also: % is scaled to controls: 0 for no effect and ±100 for the full control effect; nearly all actives have a fitted effect of over 55% in size
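In this reporter screen, reduction of luminescence relative to DMSO vehicle indicated activity. Compounds and 5-fluorouridine were added together to 2,000 cells per well, incubated for 16 hr at 37 °C, then developed with ONE-Glo.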
MCF10A rerep: induces DNA re-replication in MCF 10a normal breast cells | MCF 10A DNA re-replication, Hoechst nuclear intensity, 48 h | Potency, µM (series often up to 46.1 µM), without a hit: at the top dose activity, positive = re-replication, actives largely listed as activators | actives 2.9% (n = 350,000); also: % of control where 0% means no effect; nearly all actives have a fitted effect of over 50% in size
* = called active by the depositor; i = inactive; ? = inconclusive; . = not tested or not shown; ! = not confirmed by another sample. Rows were chosen to be rich in hits. Some 8.1% of all compounds tested hit in one or more screens of this group. Calls follow the shape of the dose curve; as a rule, active = well fitted curve in the direction sought with a large enough effect; inconclusive = small, poorly fitted or top-dose-only effect, or another doubt; inactive = no such curve, though single readings can be large; an effect the other way counts as inactive or inconclusive. Potency is read from the fitted curve at half-maximal effect.

SMILES | SW480 rerep | KB-3-1 tox | KB-V1 cytotox | ELG1 DNA repair | MCF10A rerep
Cc1cccc2sc(NNC(=O)c3cc(-c4cccs4)nc4ccccc34)nc12 | ? | ? | ? | ? | 18.4µM*
CCCCNC(=O)c1ccc2c(c1)N=C(CC)c1ccccc1S2 | . | ? | 18.4µM* | . | .
COc1ccccc1C1NC(c2ccc3c(c2)OCO3)=CC(c2ccccc2O)N1 (stereo unspecified) | . | i | i | . | .
COc1ccc(N2CCN(C(=O)Cc3nn(C)c(=O)c4ccccc34)CC2)cc1 | -8.7% | i | 14.6µM* | ? | -11.9%
COc1ccc(-c2cc([C@H]3[C@H]4C=CC[C@@H](C)[C@@H]4C(=O)N3Cc3ccccc3)ccc2F)cc1OC | 9.9% | 16.4µM* | ? | -24.5% | ?
COc1ccc(C)cc1NC(=O)C(NCC1CCCO1)c1ccccc1 (stereo unspecified) | 28.4% | i | 16.4µM* | -24.3% | ?
O=C(O)c1cc(N/N=C/c2ccc(-c3ccccc3)cc2)ccc1Cl | ? | i | i | ? | 3.26µM*
O=C(COC(=O)c1cc([N+](=O)[O-])ccc1N1CCOCC1)Nc1cccc(F)c1 | -11.5% | i | i | 20.6µM* | -15.9%
COc1ccc2oc(=O)cc(-c3cc4cccc(OC)c4o3)c2c1 | 1.4% | i | i | 3.6% | -3.2%
COc1ccc(/C=C/c2ccc3ccccc3[n+]2C)cc1OC | -29.2% | 10.3µM*! | i | ? | -7.9%
O=C(CSc1nc2c(cnn2-c2ccc(F)cc2)c(=O)[nH]1)N1CCOCC1 | -5.0% | i | i | 3.4% | 4.5%
Oc1ccc(N2CCN(c3ccnc4cc(Cl)ccc34)CC2)cc1 | ? | 16.4µM* | 14.6µM* | ? | ?
CC(C)c1ccc(/C=C/C2=NNC(=O)CC2)cc1 | ? | 0.731µM* | 0.184µM* | ? | ?
O=C(Nc1ccc(CN2CCOCC2)cc1)c1ccc(-c2cc(Cl)ccc2Cl)o1 | ? | ? | ? | 23.1µM* | ?
CCN(C(C)=O)c1cnc(C=NNC(N)=S)c2ccccc12 | 10.3µM* | i | 14.6µM* | . | 4.61µM*
O=C(c1ccc2c(c1)N(Cc1c(F)cccc1Cl)C(=O)c1ccccc1S2)N1CCOCC1 | . | i | i | . | .
COc1ccc(Br)cc1S(=O)(=O)N1CCN=C1c1ccccc1 | 13.7% | . | . | 2.4% | -6.9%
COc1ccc(-c2c(C#N)c(SCC(=O)Nc3ccc(Br)cc3)nc(C)c2C(=O)Nc2ccccc2)cc1 | . | i | i | . | .
O=S(=O)(c1ccc(F)cc1)N1CCN(CC(O)COc2ccccc2F)CC1 (stereo unspecified) | 0.4% | i | i | ? | 5.7%
CC(=O)Nc1ccc(NC(=O)CSc2nnc(-c3ccc4c(c3)OCO4)o2)cc1 | -22.0% | i | i | ? | 6.0%
CCCCn1c(SCC(=O)Nc2cc(C)on2)nc2c1c(=O)n(C)c(=O)n2C | -2.1% | i | 14.6µM* | ? | 0.9%
O=C(COC(=O)CNC(=O)c1ccccc1Cl)NC1CC1 | -5.4% | i | ? | ? | -1.1%
Nc1nc(NCCO)nc(NC2CCCCC2)c1[N+](=O)[O-] | ? | i | i | -11.3% | 25.9µM*
CCCN1CCN(C(=O)c2ccc(CS(=O)c3ccc(Cl)cc3)o2)CC1 (stereo unspecified) | ? | i | i | 14.3% | -0.3%
Cc1ccc2nc(N3CC(=O)Nc4ccccc43)nc(-c3ccccc3)c2c1 | 18.4µM* | i | ? | -20.8% | 3.26µM*
SMILES | SW480 rerep | KB-3-1 tox | KB-V1 cytotox | ELG1 DNA repair | MCF10A rerep
C=CCNC(=O)/C(C#N)=C/c1c(N2CCN(c3cccc(Cl)c3)CC2)nc2c(C)cccn2c1=O | 4.2% | i | ? | -24.4% | 20.6µM*
CCOC(=O)c1c(-c2cccc([N+](=O)[O-])c2)csc1NC(=O)C1CCCCC1 | 10.7% | i | i | ? | ?
CCOC(=O)c1c(-c2ccccc2)oc2ccc(OCC(O)CN(C)C)cc12 (stereo unspecified) | ? | ? | ? | ? | 5.4%
Cc1nc2sc(C(c3ccc(Cl)cc3)N3CCOCC3)c(O)n2n1 (stereo unspecified) | -1.1% | i | i | -8.4% | ?
CC(=O)N1CCC2(CC1)CC(=O)c1cc(OCC(=O)NCc3ccc(C)cc3)ccc1O2 | 0.6% | i | 18.4µM* | ? | 17.1%
COc1ccc(N2CCN(C(=O)CCS(=O)(=O)c3ccc4c(c3)NC(=O)C(C)S4)CC2)cc1 (stereo unspecified) | -12.6% | i | i | -10.0% | 0.7%
CCNCc1nc2cc(OC)c(OC)cc2c(=O)[nH]1 | -7.7% | i | i | -2.4% | 2.1%
CCOC(=O)CC(NC(=O)c1ccco1)c1ccc(OC)cc1 (stereo unspecified) | 4.1% | i | 23.1µM* | -1.1% | 0.0%
Cc1cc(C)c2c3c(sc2n1)C(=O)N(Cc1ccccc1)CC(=O)N3 | -12.0% | i | i | ? | -0.3%
O=C(COC(=O)COc1cccc(C(F)(F)F)c1)NC(=O)NC1CCCCC1 | -2.4% | i | i | -11.7% | 2.0%
CCC(=O)Nc1ccc(C(=O)CSc2nc3ccc(C)cc3[nH]2)cc1 | ? | ? | i | ? | 11.1%
CN(C)CCCN(C(=O)c1ccc2c(c1)CCCC2)c1nc2cc3c(cc2s1)OCO3 | ? | ? | i | -8.7% | 16.4µM*
COc1ccc(-c2cc(C(=O)Nc3c(C)nn(Cc4ccccc4Cl)c3C)no2)cc1OC | -2.1% | ? | ? | 23.1µM* | 28.8%
c1ccc(-c2ccccc2OCCN2CCCC2)cc1 | 1.3% | i | i | 3.2% | 8.9%
Cc1[nH]c2ccccc2c1C1(O)C(=O)Nc2ccc(Cl)cc21 (stereo unspecified) | . | i | ? | . | .
CC(C)N1C(=O)S/C(=C/c2ccc(Sc3nc4ccccc4[nH]3)o2)C1=O | ? | ? | 23.1µM* | ? | ?
COC(=O)C1=C(Nc2ccc(C)cc2)C=C(C)C(C(=O)OC)C1c1cccc(OC)c1 (stereo unspecified) | 23.1µM* | ? | i | ? | ?
CCOc1ccccc1NC(=O)CN1C(=O)CC(c2ccc(OC)c(OC)c2)Sc2ccccc21 (stereo unspecified) | . | ? | 18.4µM* | . | .
CN1C(=O)[C@H]2[C@@H](C3CC3)N3C(=O)CN(Cc4ccccn4)C(=O)[C@@]3(Cc3ccccc3)[C@H]2C1=O | -12.9% | i | ? | 11.8% | 1.7%
CCCNC(=O)c1cc(C2CCCCN2C(=O)OCCF)on1 (stereo unspecified) | . | i | i | . | .
O=C(Nc1ccc(Cl)cc1)N1CCOC12CCC1(CC2)OCCO1 | 3.5% | i | i | -8.7% | -3.0%
O=C1CCCCCCCN1Cc1ccccc1 | 11.4% | i | i | . | 7.3%
